According to PubChem BioAssay (NCI):
About 79,000 compounds went through this panel and 15% of them were active in at least one assay; those are over-represented in the sample as a whole. Cut-off read from the data, not from the text of the source: active = growth inhibition above about 70%; inactive = the rest.

Legend:
[1] = NCI Yeast Anticancer Drug Screen. Data for the rad50 strain (AID 155);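 note: 0% = growth of vehicle-only cultures of the same strain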; details: S. cerevisiae rad50 strain growth inhibition; at 50.0 µM; stronger effect = higher value
Method in brief: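 Genetically altered yeast (DNA repair pathway); compound treatment; growth inhibition vs vehicle ctrl.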

[2] = NCI Yeast Anticancer Drug Screen. Data for the mec2-1 strain (AID 157); details: S. cerevisiae mec2-1 strain, at 50.0 µM, stronger effect = higher value
Method in brief: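 Test agents were screened against the mec2-1 yeast strain, with defined DNA repair or cell cycle alteration. Growth was scored as inhibition against vehicle-only controls.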

[3] = NCI Yeast Anticancer Drug Screen. Data for the sgs1 mgt1 strain (AID 161);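 note: 0% = growth of cultures given vehicle only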; details: S. cerevisiae sgs1 mgt1 strain, at 50.0 µM, stronger effect = higher value
Method in brief: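 Read-out: growth inhibition vs vehicle controls. Cells: mutant yeast strain deficient in DNA damage repair.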

[4] = NCI Yeast Anticancer Drug Screen. Data for the cln2 rad14 strain (AID 165);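 note: 0% = growth equal to vehicle treated cultures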; details: S. cerevisiae cln2 rad14 strain, at 50.0 µM, stronger effect = higher value
Method in brief: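 Growth of compound-exposed yeast (cln2 rad14 genotype) measured and expressed as inhibition relative to vehicle.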

[5] = NCI Yeast Anticancer Drug Screen. Data for the bub3 strain (AID 167); details: S. cerevisiae bub3 mutant strain, at 50.0 µM, stronger effect = higher value
Method in brief: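 Yeast carrying a defined mutation is treated with each compound, and growth is compared with that of vehicle-exposed cells to give inhibition.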

[6] = NCI Yeast Anticancer Drug Screen. Data for the mlh1 rad18 strain (AID 175); details: S. cerevisiae mlh1 rad18 strain growth inhibition; at 50.0 µM; stronger effect = higher value
Method in brief: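 In this whole-cell yeast screen, a strain with altered DNA damage repair is challenged with compound, and its growth is measured against matched vehicle-treated controls.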

Measured: growth inhibition

CN(C)/C(N)=N/S(=O)(=O)c1ccc(C#N)cc1
inactive: [1] 5% | [2] 2.85% | [3] -0.25% | [4] 6.1% | [5] 4.7% | [6] 2.45%

Nc1ccc(-c2cc[cH-]c2)cc1.[Fe+2].c1cc[cH-]c1
inactive: [1] 8.2% | [2] 10.3% | [3] 10.8% | [4] 12.2% | [5] 21.4% | [6] 22.6%

COc1cc(/C=C2\N=C(C)OC2=O)ccc1O
inactive: [1] -2.8% | [2] -6.5% | [3] 5.7% | [4] -65.5% | [5] 2.95% | [6] 2.05%
